Screening results as filed in PubChem BioAssay.
Only some compounds are listed: those with a hit (about 1.2% of all), similar ones and a draw of the others.
COUP-TFII inh: inhibitors of human COUP-TFII (NR2F2); inhibition, % at 8.6 µM; HEK293T NGFI-A luciferase reporter, luminescence; P24468; hit rate 0.7% among 370,000;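 active = inhibition above a per-plate cutoff, mean inhibition of test wells between control levels plus 3 SD, cut at about 38% in these data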;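 note: cells cotransfected with COUP-TFII expression vector driving the NGFI-A reporter; 0% = median of COUP-TF2 test wells and 100% = reporter-only cells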
SRC3 inh: inhibitors of human steroid receptor coactivator 3 (SRC3). HEK293 GAL4-SRC3 luciferase reporter, luminescence. inhibition, % at 3.6 µM. hit rate 0.17% among 360,000. AID 588352;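 active = inhibition above a per-campaign cutoff, the mean of all compounds plus 3 SD, cut at about 60% in these data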;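 note: 0% = DMSO-treated cells and 100% = gossypol-treated cells at 36 µM; higher means less SRC3-driven luciferase light from the GAL4 reporter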
SRC1 inh: inhibits human SRC1 coactivator; AID 588354; hit rate 0.12% among 360,000; Q15788; inhibition, % at 3.6 µM; HEK293 GAL4-SRC1 luciferase reporter, luminescence;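 active = inhibition above the campaign mean plus 3 SD, with each screening campaign given its own cutoff, cut at about 60% in these data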;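 note: 0% = DMSO treated cells and 100% = gossypol at 36 µM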
Efflux pump mplx: blocks antifungal efflux pumps in multiplex yeast assay; S. cerevisiae Candida pump triplex, Nile Red efflux; AID 485275; hit rate 0.44% among 330,000; inhibition, % at 10 µM;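 active = plate passing quality check with inhibition over a set limit, or well fluorescence over plate mean plus 4 SD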;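 note: Nile Red retained in pooled yeast measured as flow cytometry median fluorescence; 0% = buffer negative control and 100% = Enniatin B positive control; higher means more Nile Red kept so more efflux inhibition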
NCOA2 inhibitor: inhibits human steroid receptor coactivator 2; HEK293 GAL4-SRC2 luciferase reporter, luminescence; Q15596; inhibition, % at 9 µM; hit rate 0.17% among 370,000;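 active = inhibition above the mean inhibition of all tested compounds plus 3 SD, set per campaign, cut at about 52% in these data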;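 note: 0% = DMSO treated cells and 100% = cells given Gossypol at 36 µM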
LRH-1 inv ag: suppresses constitutive activity of human LRH-1; O00482; HEK293T StAR-luciferase reporter, LRH-1 transfected, 24 h; inhibition, % at 3.6 µM; hit rate 0.13% among 360,000; AID 602396;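 active = inhibition above the mean inhibition of all tested compounds plus 3 SD, cut at about 73% in these data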;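 note: 0% = DMSO wells and 100% = reporter-only cells lacking LRH-1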
Target sequence (O00482 whole entry, looked up): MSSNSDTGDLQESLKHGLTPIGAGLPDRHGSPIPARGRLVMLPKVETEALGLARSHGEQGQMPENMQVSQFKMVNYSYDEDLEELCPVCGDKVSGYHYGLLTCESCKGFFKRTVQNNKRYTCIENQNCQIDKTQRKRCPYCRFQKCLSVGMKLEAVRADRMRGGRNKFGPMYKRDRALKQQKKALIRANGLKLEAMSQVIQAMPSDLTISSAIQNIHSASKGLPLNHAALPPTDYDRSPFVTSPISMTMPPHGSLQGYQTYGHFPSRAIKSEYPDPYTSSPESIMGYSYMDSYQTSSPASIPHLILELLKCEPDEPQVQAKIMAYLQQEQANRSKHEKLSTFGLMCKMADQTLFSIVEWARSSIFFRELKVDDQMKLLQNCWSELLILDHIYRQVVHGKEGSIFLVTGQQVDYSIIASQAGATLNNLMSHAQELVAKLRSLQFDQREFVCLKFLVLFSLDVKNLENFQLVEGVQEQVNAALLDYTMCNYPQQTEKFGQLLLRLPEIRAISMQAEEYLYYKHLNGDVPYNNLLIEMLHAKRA
Active calls of the source: *.

CCC(=NCCN1CCOCC1)c1c(O)n(C2CCCCC2)c(=O)[nH]c1=O was read as COUP-TFII inh -3.1, SRC3 inh -3.5, SRC1 inh -5.0, Efflux pump mplx 0.0, NCOA2 inhibitor -13.8 and LRH-1 inv ag 1.4.
Screening COc1ccc(-[n+]2c(-c3ccccc3)cc(-c3ccc(C)cc3)cc2-c2ccccc2)cc1 returned COUP-TFII inh 76.9*, SRC3 inh 78.5*, SRC1 inh 66.1*, Efflux pump mplx 0.0, NCOA2 inhibitor 37.1 and LRH-1 inv ag 86.2*.
`C1CNC2NCCNC2N1` (stereo unspecified) gave COUP-TFII inh 10.9, SRC3 inh 7.0, SRC1 inh 0.4, NCOA2 inhibitor -13.6 and LRH-1 inv ag 11.2.
`C=C(C=O)C[C@@H]1C[C@H](O)C2OC3C[C@]4(C)OC5/C=C\CC6OC7C(CC=CCC6OC5CCCC4OC3CC2O1)OC1CC2OC3CC(=O)OC3C[C@@H](C)C[C@@]2(C)OC1C[C@@H]7C` (stereo partly specified) gave Efflux pump mplx 49.7*.
For CC(C#N)CCC#N (stereo unspecified) the results were COUP-TFII inh -7.0, SRC3 inh 5.6, SRC1 inh 0.8, Efflux pump mplx 0.0, NCOA2 inhibitor 11.5 and LRH-1 inv ag -1.4.
`CN1C(=O)C(=Cc2sc(=O)n(-c3ccccc3)c2N(C)C)C(=O)N(C)C1=O` gave COUP-TFII inh -3.5, SRC3 inh -4.2, SRC1 inh 5.8, Efflux pump mplx 0.1, NCOA2 inhibitor -14.0 and LRH-1 inv ag 0.8.
Screening C=C1C(=O)O[C@H]2[C@H]1[C@H](OC(=O)CC(=O)O[C@@H]1C[C@@H](C)[C@@H]3C=CC(=O)[C@@]3(C)[C@H]3OC(=O)C(=C)[C@H]13)C[C@@H](C)[C@H]1C=CC(=O)[C@]12C returned COUP-TFII inh 20.6, SRC3 inh -26.8, SRC1 inh -10.2, Efflux pump mplx -0.1, NCOA2 inhibitor -16.3 and LRH-1 inv ag -23.2.
Screening C[n+]1c2ccccc2nc2ccc(NCCO)cc21 returned COUP-TFII inh 1.8, SRC3 inh -15.2, SRC1 inh -15.8, Efflux pump mplx 1.8*, NCOA2 inhibitor -41.2 and LRH-1 inv ag 14.6.
CNc1ccc2nc3ccccc3[n+](C)c2c1 was read as COUP-TFII inh 20.6, SRC3 inh 31.7, SRC1 inh 32.7, Efflux pump mplx 6.0*, NCOA2 inhibitor 3.9 and LRH-1 inv ag 32.6.
Screening CCCC[C@@H](C)C[C@@H](C)C(=O)N(C)[C@@H](CC(C)C)C(=O)N[C@H](C(=O)N(C)[C@H](C(=O)N1C[C@@H](O)C[C@H]1C(=O)N1C(=O)C=C[C@@H]1C)C(C)C)C(C)OC(C)=O (stereo partly specified) returned SRC3 inh 46.0, SRC1 inh -99.3, Efflux pump mplx 0.5 and LRH-1 inv ag 75.3*.
Screening C=C1C(=O)O[C@H]2C[C@@H](C)[C@@H]3C=CC(=O)[C@@]3(C)C[C@H]12 returned COUP-TFII inh 32.3 and NCOA2 inhibitor 72.3*.
C=C(C=O)CC1CC(O)[C@]2(C)OC3C[C@@H]4OC5C[C@]6(C)O[C@]7(C)CCC8OC9C[C@]%10(C)OC(/C(C)=C\CO)C(O)CC%10OC9CC(C)C8OC7CC6O[C@]5(C)C/C=C\C4OC3CC2O1 (stereo partly specified) was read as SRC3 inh 3.0, SRC1 inh -6.5, Efflux pump mplx 0.2 and LRH-1 inv ag 9.0.
Cc1ccc(-c2cc(-c3ccccc3)cc(-c3ccccc3)[n+]2-c2ccc(C(=O)O)cc2)cc1 was read as COUP-TFII inh -11.1, SRC3 inh 6.8, SRC1 inh 1.9, Efflux pump mplx -0.1, NCOA2 inhibitor -13.8 and LRH-1 inv ag 1.8.
`C=C1C(=O)O[C@@H]2C[C@@H](C)[C@@H]3C4OC4C(=O)[C@@]3(C)[C@@H](O)[C@H]12` (stereo partly specified) gave COUP-TFII inh 68.2*, SRC3 inh -13.1, SRC1 inh -61.6, Efflux pump mplx -0.1, NCOA2 inhibitor 77.5* and LRH-1 inv ag 65.9.
Screening COC(=O)C1=C(c2cccc(OC)c2OC)C[C@@H]2CC[C@H]1N2C(=O)N1CCC(O)CC1 returned COUP-TFII inh -4.9, SRC3 inh 10.8, SRC1 inh 3.2, NCOA2 inhibitor 19.7 and LRH-1 inv ag -23.8.
